{
  "source": "the supplement of paper PMC10338343",
  "note": "± gives the standard deviation.",
  "data": [
    {"system": "MILI (PIWIL2) piRISC loaded with L1MC piRNA (26 nt)", "assay": "pre-steady-state target cleavage rate (min^-1); guide: L1MC piRNA 5'p-UAACUAAAUACUAUGCAAGCUGUAGG; MIWI and MILI are mouse PIWI proteins and EfPiwi is from a freshwater sponge; tags in brackets are library labels; higher = faster piRNA-guided slicing of the target", "conditions": "auxiliary factor: 500 nM mouse GTSF1", "how_it_was_run": "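Active affinity-purified piRISC (1 nM) loaded with one synthetic guide was mixed with a transcribed, DNA-blocked target RNA library (0.1 nM), with or without 500 nM GTSF1 partner protein, in HEPES–potassium acetate buffer at 33 °C for 0–8 or 0–960 min. Uncleaved targets were sequenced, normalised to depth and to weakly complementary targets, and pooled across three trials, with k3 capped at 0.0001 min^-1. The pre-steady-state cleavage rate was determined with a burst-and-steady-state fit.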", "values": [
      {"sequence": "UCCUGGAUGUCGAAGCAUAGUAUAUAGUAA", "pre-steady-state target cleavage rate": "0.012 ± 0.0042"},
      {"sequence": "UCCUGGAUGUCCUUGCAUAGUAUUAUGUUA", "pre-steady-state target cleavage rate": "0.00972 ± 0.0046"},
      {"sequence": "UCCUGGAUGUGCUUGCAUAGUAUAAAGUAA", "pre-steady-state target cleavage rate": "0.0114 ± 0.0059"},
      {"sequence": "UCCUGGAUGUCCUUGCAUAGUAUAUACUUA", "pre-steady-state target cleavage rate": "0.00862 ± 0.0049"},
      {"sequence": "UCCUGGAUGUGCUUGCAUUGAAUUUAGUUA", "pre-steady-state target cleavage rate": "0.00465 ± 0.0038"},
      {"sequence": "UCCUGGAACAGCUUGCAUAGUAUAUACUUA", "pre-steady-state target cleavage rate": "0.0233 ± 0.01"},
      {"sequence": "UCCUGGAUCAGCUUGCAUAGUAAAUACAAA", "pre-steady-state target cleavage rate": "0.0497 ± 0.016"},
      {"sequence": "UCCUGGAACAGCUUGCAUAGUAUUUAGGUA", "pre-steady-state target cleavage rate": "0.0622 ± 0.017"},
      {"sequence": "UCCUGCUACAGCUUGCAUUGUAUUUUCAAA", "pre-steady-state target cleavage rate": "0.0201 ± 0.0084"},
      {"sequence": "UCCUGGAUGAGCUUGGAUAGUAUUAAGUUA", "pre-steady-state target cleavage rate": "0.0932 ± 0.022"},
      {"sequence": "UCCUGGAACACGAUGCAUAGUAUUUAGAAA", "pre-steady-state target cleavage rate": "0.072 ± 0.018"},
      {"sequence": "UCCUGCUACAGCUUGCAUAGUAAAUACAAA", "pre-steady-state target cleavage rate": "0.0117 ± 0.006"},
      {"sequence": "UCCUGCUACAGCUUCCAUAGUAUUUUGUUA", "pre-steady-state target cleavage rate": "0.00554 ± 0.0042"},
      {"sequence": "UCCUGGAACAGCAUGCAUAGUAUUUACAAA", "pre-steady-state target cleavage rate": "0.182 ± 0.035"},
      {"sequence": "UCCUGGAUGUCCAUGCAUAGAAUUUAGUUA", "pre-steady-state target cleavage rate": "0.0111 ± 0.0048"},
      {"sequence": "UCCUGGAUGUCCAUGCAAAGUAUUUAGUUA", "pre-steady-state target cleavage rate": "0.0101 ± 0.0043"},
      {"sequence": "UCCUGGAUGUCCUUCCAUAGUAUUUAGUUA", "pre-steady-state target cleavage rate": "0.0223 ± 0.008"},
      {"sequence": "UCCUGGAUGUCCUUGCAUUGAAUUUAGUUA", "pre-steady-state target cleavage rate": "0.00493 ± 0.0046"},
      {"sequence": "UCCUGGAUCAGCUUGCUAUGUAUUUACAAA", "pre-steady-state target cleavage rate": "0.00475 ± 0.0036"},
      {"sequence": "UCCUGGAUGUCCUUCGAUAGUAUUUAGUUA", "pre-steady-state target cleavage rate": "0.00794 ± 0.0037"},
      {"sequence": "UCCUGGAUGAGCUUGCAUAGUAUUAUCUUA", "pre-steady-state target cleavage rate": "0.00985 ± 0.0048"},
      {"sequence": "UCCUGGAACAGCUUGCAUAGUUUUUACUUA", "pre-steady-state target cleavage rate": "0.0363 ± 0.011"},
      {"sequence": "UCCUGGAUCAGCUUGCAUAGAAUUUAGUAA", "pre-steady-state target cleavage rate": "0.0373 ± 0.011"},
      {"sequence": "UCCUGGAUGUCGAUGCAUAGUAUUUAGUGA", "pre-steady-state target cleavage rate": "0.0843 ± 0.016"},
      {"sequence": "UCCUGGAACAGCUAGCAUAGUAUUUUCAAA", "pre-steady-state target cleavage rate": "0.0419 ± 0.014"},
      {"sequence": "UCCUGGAUGUCGAAUCAUAGUAUUUAGUUA", "pre-steady-state target cleavage rate": "0.00554 ± 0.0026"},
      {"sequence": "UCCUCCUACAGCUUGCAUAGAAUAUAGUUA", "pre-steady-state target cleavage rate": "0.0822 ± 0.019"},
      {"sequence": "UCCUGCUACAGCUUGCAUAGUAUUUACUUA", "pre-steady-state target cleavage rate": "0.171 ± 0.032"},
      {"sequence": "UCCUGGAUGUCCUAGCAUACUAUUUAGUUA", "pre-steady-state target cleavage rate": "0.0115 ± 0.0063"},
      {"sequence": "UCCUGGAUGUCGAAGCAUAGUAUUUCAGUUA", "pre-steady-state target cleavage rate": "0.0176 ± 0.0068"},
      {"sequence": "UCCUGGUACAGCUAGCAUAGUAUUUACUUA", "pre-steady-state target cleavage rate": "0.0934 ± 0.023"},
      {"sequence": "UCCUGGAUGUGCUUGCAUAGUUUUAAGUUA", "pre-steady-state target cleavage rate": "0.0104 ± 0.0059"},
      {"sequence": "UCCUGGAUGUCCUUGCAUACUAUUUAGUAA", "pre-steady-state target cleavage rate": "0.0148 ± 0.0062"},
      {"sequence": "UCCUGGAUCUCGUUGCAUAGUAUUUAGAAA", "pre-steady-state target cleavage rate": "0.141 ± 0.024"},
      {"sequence": "UCCUGGAUGAGCAUGCAUAGAAUUUAGUUA", "pre-steady-state target cleavage rate": "0.0184 ± 0.008"},
      {"sequence": "UCCUGGAACAGCUUGCAUAGUAAAAUCAAA", "pre-steady-state target cleavage rate": "0.0152 ± 0.008"}
    ]}
  ]
}
